# Laboratory results published in ChEMBL document CHEMBL2218924, “A broad activity screen in support of a chemogenomic map for kinase signalling research and drug discovery” (Biochem J, 2013).
# Columns and labels:
# [1] = target: T1, Serine/threonine-protein kinase BRSK1 (Homo sapiens) (UniProt Q8TDC3); conditions: at 1 µM
# T1 sequence (whole entry): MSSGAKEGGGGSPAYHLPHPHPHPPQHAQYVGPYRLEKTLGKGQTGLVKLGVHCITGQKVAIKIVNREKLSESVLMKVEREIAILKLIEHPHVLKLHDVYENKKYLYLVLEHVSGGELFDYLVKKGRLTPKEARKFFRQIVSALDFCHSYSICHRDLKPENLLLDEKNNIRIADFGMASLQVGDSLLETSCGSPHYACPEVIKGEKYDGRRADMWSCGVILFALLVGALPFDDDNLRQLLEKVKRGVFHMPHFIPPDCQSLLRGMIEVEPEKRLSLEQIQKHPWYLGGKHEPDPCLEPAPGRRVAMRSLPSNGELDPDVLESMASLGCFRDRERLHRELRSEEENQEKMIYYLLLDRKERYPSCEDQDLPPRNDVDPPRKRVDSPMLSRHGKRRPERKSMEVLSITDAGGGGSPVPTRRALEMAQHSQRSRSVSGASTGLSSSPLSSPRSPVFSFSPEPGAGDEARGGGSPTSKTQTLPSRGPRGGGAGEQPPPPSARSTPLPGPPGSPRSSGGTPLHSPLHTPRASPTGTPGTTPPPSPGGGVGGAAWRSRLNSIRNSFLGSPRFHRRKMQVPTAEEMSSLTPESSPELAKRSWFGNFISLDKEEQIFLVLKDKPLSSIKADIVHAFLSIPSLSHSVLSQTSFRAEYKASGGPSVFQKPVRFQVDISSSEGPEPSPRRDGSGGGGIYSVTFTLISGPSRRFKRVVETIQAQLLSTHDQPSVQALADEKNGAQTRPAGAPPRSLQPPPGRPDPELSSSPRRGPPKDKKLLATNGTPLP
# [2] = target: T1, Serine/threonine-protein kinase BRSK1 (Homo sapiens); conditions: at 10 µM
# [3] = target: T2, Serine/threonine-protein kinase BRSK2 (Homo sapiens) (UniProt Q8IWQ3); conditions: at 10 µM
# T2 sequence (whole entry): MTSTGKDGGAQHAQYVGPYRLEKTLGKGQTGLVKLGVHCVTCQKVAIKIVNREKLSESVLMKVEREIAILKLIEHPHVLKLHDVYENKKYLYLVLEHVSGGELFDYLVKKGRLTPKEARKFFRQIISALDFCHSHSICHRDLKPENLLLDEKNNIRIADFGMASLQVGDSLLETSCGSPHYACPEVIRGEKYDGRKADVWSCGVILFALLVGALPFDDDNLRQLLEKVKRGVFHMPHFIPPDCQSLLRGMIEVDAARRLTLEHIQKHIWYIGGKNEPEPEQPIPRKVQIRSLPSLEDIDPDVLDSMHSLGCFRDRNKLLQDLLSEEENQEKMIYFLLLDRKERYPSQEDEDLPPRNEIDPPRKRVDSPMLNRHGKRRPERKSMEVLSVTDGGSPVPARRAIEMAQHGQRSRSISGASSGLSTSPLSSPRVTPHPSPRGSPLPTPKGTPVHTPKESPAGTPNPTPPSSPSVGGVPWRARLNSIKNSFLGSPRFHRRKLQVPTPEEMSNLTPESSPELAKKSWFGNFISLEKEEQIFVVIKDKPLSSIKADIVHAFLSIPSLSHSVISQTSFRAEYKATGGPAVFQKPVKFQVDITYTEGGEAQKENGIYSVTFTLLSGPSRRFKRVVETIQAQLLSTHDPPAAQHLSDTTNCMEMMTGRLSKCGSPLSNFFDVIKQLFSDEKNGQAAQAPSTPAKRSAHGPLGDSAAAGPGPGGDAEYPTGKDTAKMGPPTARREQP
# [4] = target: T3, Cyclin-dependent kinase 1/cyclin B1 (Homo sapiens) (UniProt P06493+P14635); conditions: at 1 µM
# T3 sequence (P06493 whole entry, looked up): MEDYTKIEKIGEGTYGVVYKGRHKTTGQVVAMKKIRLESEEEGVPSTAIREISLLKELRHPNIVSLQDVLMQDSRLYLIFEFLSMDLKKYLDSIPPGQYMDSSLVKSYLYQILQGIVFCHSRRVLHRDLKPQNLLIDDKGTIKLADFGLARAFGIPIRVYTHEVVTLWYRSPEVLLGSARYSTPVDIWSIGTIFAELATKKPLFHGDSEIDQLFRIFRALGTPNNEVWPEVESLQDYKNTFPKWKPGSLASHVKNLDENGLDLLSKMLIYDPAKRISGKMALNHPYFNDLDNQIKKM
# T3 sequence (P14635 whole entry, looked up): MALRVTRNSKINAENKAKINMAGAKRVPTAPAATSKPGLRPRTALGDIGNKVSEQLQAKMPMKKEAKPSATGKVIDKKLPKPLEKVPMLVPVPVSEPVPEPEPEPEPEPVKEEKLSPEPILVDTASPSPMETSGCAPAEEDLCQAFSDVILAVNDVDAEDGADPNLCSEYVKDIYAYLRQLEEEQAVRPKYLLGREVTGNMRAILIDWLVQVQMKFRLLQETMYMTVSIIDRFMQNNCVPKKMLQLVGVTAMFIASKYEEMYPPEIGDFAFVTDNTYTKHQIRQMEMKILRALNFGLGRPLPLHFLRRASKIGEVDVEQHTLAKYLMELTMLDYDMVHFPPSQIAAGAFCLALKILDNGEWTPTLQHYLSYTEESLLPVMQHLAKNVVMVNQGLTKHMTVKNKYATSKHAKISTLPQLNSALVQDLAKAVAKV
# [5] = target: T3, Cyclin-dependent kinase 1/cyclin B1 (Homo sapiens); conditions: at 10 µM
# [6] = target: T4, Cyclin-dependent kinase 2/cyclin A (Homo sapiens) (UniProt P24941+P20248+P78396); conditions: at 1 µM
# [7] = target: T4, Cyclin-dependent kinase 2/cyclin A (Homo sapiens); conditions: at 10 µM
# [8] = target: T5, Cyclin-dependent kinase 2/cyclin E (Homo sapiens) (UniProt P24864+P24941+O96020); conditions: at 1 µM
# [9] = target: T5, Cyclin-dependent kinase 2/cyclin E (Homo sapiens); conditions: at 10 µM
# [10] = target: T6, CDK3/cyclin E (Homo sapiens) (UniProt P24864+O96020+Q00526); conditions: at 1 µM
# T6 sequence (O96020 whole entry, looked up): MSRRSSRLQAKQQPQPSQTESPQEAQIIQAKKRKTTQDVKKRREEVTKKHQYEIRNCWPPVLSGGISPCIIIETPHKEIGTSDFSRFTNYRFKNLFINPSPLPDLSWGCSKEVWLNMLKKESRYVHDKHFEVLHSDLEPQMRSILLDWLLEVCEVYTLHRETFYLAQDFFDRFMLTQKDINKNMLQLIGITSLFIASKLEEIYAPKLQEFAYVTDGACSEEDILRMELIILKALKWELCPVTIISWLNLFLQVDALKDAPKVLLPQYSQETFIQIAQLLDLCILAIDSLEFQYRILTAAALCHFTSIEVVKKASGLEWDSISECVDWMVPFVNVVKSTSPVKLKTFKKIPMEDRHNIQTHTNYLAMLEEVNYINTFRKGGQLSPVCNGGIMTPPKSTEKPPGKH
# T6 sequence (P24864 whole entry, looked up): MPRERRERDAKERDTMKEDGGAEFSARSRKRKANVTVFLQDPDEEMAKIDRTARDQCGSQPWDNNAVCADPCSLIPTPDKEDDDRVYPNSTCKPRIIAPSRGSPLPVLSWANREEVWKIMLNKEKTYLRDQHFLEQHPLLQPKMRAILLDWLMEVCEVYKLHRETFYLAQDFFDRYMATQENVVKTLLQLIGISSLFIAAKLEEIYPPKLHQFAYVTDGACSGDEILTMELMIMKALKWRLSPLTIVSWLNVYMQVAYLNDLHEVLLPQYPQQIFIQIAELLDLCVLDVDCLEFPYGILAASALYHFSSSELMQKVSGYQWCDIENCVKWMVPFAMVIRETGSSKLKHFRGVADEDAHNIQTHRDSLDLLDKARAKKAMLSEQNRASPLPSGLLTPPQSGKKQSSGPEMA
# T6 sequence (Q00526 whole entry, looked up): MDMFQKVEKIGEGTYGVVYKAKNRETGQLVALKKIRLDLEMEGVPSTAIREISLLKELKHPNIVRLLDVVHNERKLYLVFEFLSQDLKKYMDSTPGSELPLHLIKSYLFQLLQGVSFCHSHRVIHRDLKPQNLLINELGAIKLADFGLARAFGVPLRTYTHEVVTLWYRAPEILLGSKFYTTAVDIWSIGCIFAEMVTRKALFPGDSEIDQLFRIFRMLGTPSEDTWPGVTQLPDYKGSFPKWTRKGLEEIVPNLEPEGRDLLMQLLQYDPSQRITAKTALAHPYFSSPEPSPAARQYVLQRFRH
# [11] = target: T6, CDK3/cyclin E (Homo sapiens); conditions: at 10 µM
# [12] = target: T7, Cyclin-dependent kinase 5/CDK5 activator 1 (Homo sapiens) (UniProt Q00535+Q15078); conditions: at 1 µM
# T7 sequence (Q00535 whole entry): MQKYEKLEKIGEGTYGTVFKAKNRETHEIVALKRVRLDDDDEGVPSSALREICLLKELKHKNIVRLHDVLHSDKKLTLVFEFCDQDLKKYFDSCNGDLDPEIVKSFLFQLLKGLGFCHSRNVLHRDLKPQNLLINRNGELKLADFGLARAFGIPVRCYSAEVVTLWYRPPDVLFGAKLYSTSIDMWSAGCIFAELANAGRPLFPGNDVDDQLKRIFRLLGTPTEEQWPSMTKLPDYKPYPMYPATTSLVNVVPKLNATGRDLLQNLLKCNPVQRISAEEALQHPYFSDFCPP
# T7 sequence (Q15078 99-307 partner limits assumed): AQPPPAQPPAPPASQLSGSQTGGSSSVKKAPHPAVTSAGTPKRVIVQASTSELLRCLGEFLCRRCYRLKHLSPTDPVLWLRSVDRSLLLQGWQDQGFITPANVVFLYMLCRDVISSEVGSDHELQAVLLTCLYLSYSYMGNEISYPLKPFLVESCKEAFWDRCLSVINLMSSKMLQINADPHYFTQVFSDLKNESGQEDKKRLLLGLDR
# [13] = target: T7, Cyclin-dependent kinase 5/CDK5 activator 1 (Homo sapiens); conditions: at 10 µM
# [14] = target: T7, Cyclin-dependent kinase 5/CDK5 activator 1 (Homo sapiens); conditions: at 1 µM; remark: listed apart in the source
# [15] = target: T7, Cyclin-dependent kinase 5/CDK5 activator 1 (Homo sapiens); conditions: at 10 µM; remark: listed apart in the source
# [16] = target: T8, CDK6/cyclin D3 (Homo sapiens) (UniProt P30281+Q00534); conditions: at 1 µM
# [17] = target: T8, CDK6/cyclin D3 (Homo sapiens); conditions: at 10 µM
# [18] = target: T9, Cyclin-dependent kinase 7/ cyclin H (Homo sapiens) (UniProt P51946+P50613); conditions: at 1 µM
# [19] = target: T9, Cyclin-dependent kinase 7/ cyclin H (Homo sapiens); conditions: at 10 µM
# [20] = target: T2, Serine/threonine-protein kinase BRSK2 (Homo sapiens); conditions: at 1 µM
SMILES,residual activity [1] [%],residual activity [2] [%],residual activity [3] [%],residual activity [4] [%],residual activity [5] [%],residual activity [6] [%],residual activity [7] [%],residual activity [8] [%],residual activity [9] [%],residual activity [10] [%],residual activity [11] [%],residual activity [12] [%],residual activity [13] [%],residual activity [14] [%],residual activity [15] [%],residual activity [16] [%],residual activity [17] [%],residual activity [18] [%],residual activity [19] [%],residual activity [20] [%]
CC(C)c1nn(-c2c(Cl)cccc2Cl)c2nc(Cc3ccc(OCCO)cc3)[nH]c(=O)c12,70,78,93,3,0,0,0,-1,-3,-1,-1,0,-1,-1,-1,43,9,15,1,–
COc1cc2nccc(Oc3ccc(NC(=S)NC(=O)c4ccccc4C)cc3)c2cc1OC,100,56,89,–,–,–,–,–,–,89,74,85,86,97,86,78,77,75,87,89
O=C1Nc2ccc(Cl)cc2/C1=C/c1cc(Cl)c(O)c(Cl)c1,40,29,47,95,97,118,79,95,97,90,73,97,77,97,80,89,86,84,87,86
Nc1n[nH]c2nc3ccccc3nc12,80,48,–,96,59,86,44,83,46,83,28,80,35,92,41,92,69,89,76,–
O=C1NC(=O)C(c2cn(CCCO)c3ncccc23)=C1c1cnccn1,94,84,74,72,63,84,59,87,64,93,70,73,51,90,61,–,–,71,54,–
Nc1ncnc2[nH]nc(Nc3ccc(F)cc3)c12,74,18,12,–,21,–,49,91,59,–,39,98,–,110,–,107,78,98,–,65
CC(C)(C)n1nc(Cc2cccc3ccccc23)c2c(N)ncnc21,90,91,98,106,92,130,57,107,69,86,63,110,82,87,86,87,97,86,90,111
Oc1cccc(-c2nc(N3CCOCC3)c3oc4ncccc4c3n2)c1,95,84,100,–,–,129,93,–,–,118,97,–,–,92,91,91,67,86,96,96
O=C(CCCc1ccc(-c2ccccc2F)cc1)Nc1ccc(O)cc1,102,83,105,–,–,96,98,101,92,102,94,104,99,111,99,103,98,98,105,107
NC(=O)Nc1sc(-c2ccc(F)cc2)cc1C(N)=O,55,15,18,100,57,59,21,79,26,73,43,70,33,81,33,78,33,87,61,83
CCCC(=O)Oc1ccc2[nH]c(C(=O)c3cc4ccccc4[nH]3)cc2c1,90,91,–,–,–,133,99,105,95,95,74,–,95,74,87,79,74,83,97,96
O=C(O)/C=C/c1cc(Br)c(Br)c(Br)c1Br,103,49,45,109,56,–,67,100,91,103,87,94,84,–,76,100,95,104,89,91
O=C(c1cc2cc(O)ccc2[nH]1)c1cc2cc(O)ccc2[nH]1,5,7,6,60,15,78,9,50,13,51,8,23,4,37,6,38,7,76,41,37
CCN(CC)CCNC(=O)c1c(C)[nH]c(/C=C2\C(=O)Nc3ccc(Cl)cc32)c1C,6,9,10,–,57,134,69,98,65,–,–,77,22,72,28,70,13,15,2,29
COc1ccc(Cl)cc1NC(=O)Nc1cc(C)nc2ccccc12,60,64,100,–,–,–,88,–,–,93,91,–,–,–,77,95,83,80,90,77
O=c1cc(N2CCOCC2)oc2c1ccc1ccccc12,91,96,108,106,91,–,87,95,97,102,79,80,67,100,81,100,89,86,88,102
O=C(NC(NC(=S)Nc1ccc(F)c([N+](=O)[O-])c1)C(Cl)(Cl)Cl)C(c1ccccc1)c1ccccc1 (stereo not given),91,63,73,–,–,–,96,90,77,100,93,98,–,–,83,97,94,–,–,93
CN(C)S(=O)(=O)c1ccc2c(c1)/C(=C/c1cc3c([nH]1)CCCC3)C(=O)N2,97,75,50,88,95,87,77,96,97,87,83,90,98,90,87,96,87,25,16,40
N#C/C(=C1/Nc2ccccc2S1)c1ccnc(NCCc2cccnc2)n1,80,45,29,–,–,81,33,–,–,84,44,74,54,88,49,100,63,80,54,96
Cn1c2ccccc2c2c3c(c4c5ccccc5n(CCC#N)c4c21)CNC3=O,6,6,6,20,18,22,17,7,12,–,–,5,4,3,6,48,38,74,79,7
O=c1c(-c2ccc(F)cc2)c(-c2ccncc2)[nH]n1-c1ccc(Cl)cc1,100,59,76,–,–,99,–,–,102,–,–,–,–,–,–,–,–,–,–,–
O=C1NC(=O)C(c2c[nH]c3ccccc23)=C1c1c[nH]c2ccccc12,27,35,35,–,39,97,19,79,30,–,29,74,28,76,42,–,–,76,32,73
O=C(c1ccccc1)c1ccc(N2CCOCC2)cc1O,83,119,113,–,94,119,72,–,–,96,97,–,88,91,96,–,89,87,–,112
O=c1cc(N2CCNCC2)oc2c(-c3ccccc3)cccc12,70,74,95,104,102,125,87,–,103,102,84,100,71,100,82,93,94,94,81,98
CC(C)(C)c1nc2c3ccc(F)cc3c3c(=O)[nH]ccc3c2[nH]1,32,7,4,–,–,–,–,–,–,–,54,–,–,–,–,71,50,69,–,13
O=C1C(Cl)=C(N2C(=O)CCC2=O)C(=O)c2ccccc21,82,79,92,–,–,86,89,95,98,97,85,95,86,119,85,98,86,–,89,118
Cc1cc(C)c(/C=C2\C(=O)Nc3ccccc32)[nH]1,75,57,48,–,–,–,–,–,–,–,69,–,–,–,–,–,60,64,32,100
Nc1nc(Nc2ccc(S(N)(=O)=O)cc2)nn1C(=O)c1c(F)cccc1F,55,12,15,1,0,-1,1,2,-1,3,0,0,0,-1,0,57,12,57,10,40
Nc1ncnc2c1cnn2-c1ccccc1,23,23,54,–,–,125,94,98,–,95,86,–,–,92,79,95,85,86,88,97
